Values joined by “and” are separate entries in the source; they are usually repeats but may differ in a detail not shown here. Equal values may be shown once. Records with an inconclusive call do not appear. Where a call stands in place of a potency, no number is given. A number with no mark means an inactive call. Active and inactive are the calls of the source. Calls follow the shape of the dose curve; as a rule, active = well fitted inhibition curve with a large enough effect in the repeat runs; inconclusive = weak or mixed curves; inactive = no such curve, though single readings can be large or run the other way.
Potency is read from the fitted curve at half-maximal effect.

For this assay, the target named is Cytochrome P450 1A2 (Homo sapiens) (UniProt P05177). Briefly: Cytochrome P450 Family 1 Subfamily A Member 2 (CYP1A2) small molecule antagonists: luciferase reporter qHTS assay (AID 1671199). Also: nearly all actives have a fitted effect of over 50% in size. To be noted: P450-Glo CYP1A2 enzyme, luciferin luminescence, 1 h; series mostly up to 53 µM. The text has this: National Center for Advancing Translational Sciences [NCATS]
Sequence of Cytochrome P450 1A2 (Homo sapiens) (P05177 whole entry, looked up): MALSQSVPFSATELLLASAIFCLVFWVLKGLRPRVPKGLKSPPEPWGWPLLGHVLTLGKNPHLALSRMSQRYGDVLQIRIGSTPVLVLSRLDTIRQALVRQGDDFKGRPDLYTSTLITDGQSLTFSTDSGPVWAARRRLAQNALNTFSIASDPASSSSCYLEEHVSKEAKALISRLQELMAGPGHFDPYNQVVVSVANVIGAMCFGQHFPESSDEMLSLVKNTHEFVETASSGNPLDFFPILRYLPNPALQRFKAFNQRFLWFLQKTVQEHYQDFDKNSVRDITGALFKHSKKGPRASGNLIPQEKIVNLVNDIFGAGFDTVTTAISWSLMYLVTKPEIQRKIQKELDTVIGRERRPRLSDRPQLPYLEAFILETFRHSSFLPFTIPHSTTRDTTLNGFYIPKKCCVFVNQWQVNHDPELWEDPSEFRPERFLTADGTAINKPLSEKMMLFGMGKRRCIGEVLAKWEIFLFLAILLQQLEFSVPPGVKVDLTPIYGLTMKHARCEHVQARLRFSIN
U.S. Environmental Protection Agency [EPA]
National Institutes of Environmental Health Sciences [NIEHS]
National Toxicology Program [NTP]
U.S. Food and Drug Administration [FDA]
Cytochrome P450 (CYP) enzymes are membrane-bound hemeproteins that play a key role in metabolism of drugs and xenobiotics. Evaluation of the effect of chemicals on CYP isozymes is useful to minimize the adverse drug reactions and toxicities in drug development process. Tox21 chemicals were tested for their effect on CYP enzyme activities by using P450-Glo (TM) screening systems (Promega Corporation, Madison, WI). These systems provide a luminescent method containing proluciferin substrates and are converted to luciferin products by CYP isozymes. The luciferin products formed are detected with a luciferin detection reagent, and the amount of light produced is proportional to CYP activity. P450-Glo (TM) CYP1A2 screening system (Catalog. No. V9770) was used to detect the compounds that interfere in CYP1A2 activity. The positive control compound used for CYP1A2 assay is furafylline (Sigma-Aldrich, St. Louis, MO).
Tox21 Assay Protocol Summary:
Two ul of enzyme-substrate mix was dispensed into medium binding white/solid 1536-well plates (Greiner Bio-One North America Inc., Monroe, NC) using a BioRaptr Flying Reagent Dispenser (FRD, Beckman Coulter, Brea, CA). Compounds dissolved in DMSO and positive control (furafyllline) were transferred to the assay plates at 23 nl using a Pintool station (Wako, San Diego, CA). The assay plates were incubated at room temperature for 10 min. Then 2 ul of NADPH regeneration solution was added to each well of the assay plates using an FRD and incubated at room temperature for 1 h. The reaction was stopped by adding 4 ul of detection reagent using an FRD and after 20 min incubation at room temperature the luminescence signal was measured using a ViewLux plate reader (Perkin Elmer, Shelton, CT). Data were expressed as relative luminescence units.
A general note: Reporter assays use an easily measured gene product as a stand-in for the process of interest.
With `C1COCO1`, the Potency result is “inactive”.
The same measure, in the same setting: next, `Cc1ccc(S)cc1`: 31.7 µM (active); `CCC(Cc1ccccc1)(C(=O)c1ccc(N2CCOCC2)cc1)N(C)C` (stereo not given): “inactive”; `CC(COc1ccc(C(C)(C)C)cc1)OS(=O)OCCCl` (stereo not given): “inactive”.
Same read-out and setting: next, `CCC(=O)Oc1ccc(/C(CC)=C(\CC)c2ccc(OC(=O)CC)cc2)cc1`: “inactive”.
As for `CC(=O)[C@H]1CC[C@H]2[C@@H]3C=CC4=CC(=O)CC[C@@]4(C)[C@@H]3CC[C@]12C`, the Potency entry is “inactive”.
For `COc1cc2ncnc(Nc3ccc(F)c(Cl)c3)c2cc1OCCCN1CCOCC1`, the Potency result is “inactive”.
Same read-out and setting: next, `CC(C)CCCCCCOC(=O)CCCCC(=O)OCCCCCCC(C)C`: 35.6 µM (active); `C[Si]1(C)O[Si](C)(C)O[Si](C)(C)O1`: “inactive”; `CC(=O)CC(c1ccc([N+](=O)[O-])cc1)c1c(O)c2ccccc2oc1=O` (stereo not given): “inactive”.
The same measure, in the same setting: the value for `O=C(NCCCN1CCOCC1)c1ccc(Cl)cc1` was “inactive”; that for `Nc1nc(Cl)nc2c1ncn2[C@@H]1O[C@H](CO)[C@@H](O)[C@@H]1F` was “inactive”.
Take `CCCOC(=O)c1ccc(N)cc1`: the Potency is 6.45 µM (active).
Still for that read-out and setting: next, `O=C(Nc1ccc([N+](=O)[O-])cc1)Nc1ccc([N+](=O)[O-])cc1`: “inactive”.
`C=CCCCCCCCCCCCCCCCC`: the activity change, negative = inhibition was -11.2% [at 10.5 µM].
On to `CCCCCCCCCCCC[N+](C)(C)CC(=O)[O-]`, for which the Potency is 35.6 µM (active).
Still for that read-out and setting: next, `CNCCCC1c2ccccc2C=Cc2ccccc21`: “inactive”.
Same read-out and setting: next, `C[C@@H]1C[C@H]2[C@@H]3CCC4=CC(=O)C=C[C@]4(C)[C@@]3(F)[C@@H](O)C[C@]2(C)[C@H]1C(=O)CO`: “inactive”; `CO/N=C1\CN(c2nc3c(cc2F)c(=O)c(C(=O)O)cn3C2CC2)CC1CN` (stereo not given): “inactive”; `CO[C@@]12[C@H](COC(N)=O)C3=C(C(=O)C(C)=C(N)C3=O)N1C[C@@H]1N[C@@H]12`: 30.9 µM (active).
The same measure, in the same setting: next, `O=C(O)c1ccc(CO)o1`: 64.4 µM (active).
Consider `c1cnc2c(n1)CCCC2`, for which the Potency result is “inactive”.
Same read-out and setting: the value for `Cc1oc(C)c(C(=O)Nc2ccccc2)c1C` was 15.9 µM (active); that for `CCOC(=O)C(C)Oc1ccc(Oc2nc3ccc(Cl)cc3o2)cc1` (stereo not given) was 31.7 µM (active); that for `COc1cc2c(cc1OC)-c1cc(=Nc3c(C)cc(C)cc3C)n(C)c(=O)n1CC2` was “inactive”.
As to `Cc1cc(C(=C2C=CC(=Nc3ccc(S(=O)(=O)O)cc3S(=O)(=O)O)C=C2)c2ccc(Nc3ccc(S(=O)(=O)O)cc3)cc2)ccc1N`, the Potency result was “inactive”.
Regarding `CC1=NN(c2ccc(C(=O)O)cc2)C(=O)C1`, the Potency entry is “inactive”.
Same read-out and setting: next, `CCCCCCCCSCCO`: 39.9 µM (active).
Still for that read-out and setting: the value for `Cc1ccc(/C=N/n2c(-c3ccccc3)csc2=S)cc1` was 7.76 µM (active).
In the case of `O=C(C(=O)c1ccccc1)c1ccccc1`, the Potency is 11.2 µM (active).
The same measure, in the same setting: next, `Cc1oncc1C(=O)Nc1ccc(C(F)(F)F)cc1`: 1.59 µM (active) and 911 nM (active).
For the compound `Cc1cc(S(=O)(=O)O)ccc1N=Nc1c(O)ccc2ccccc12`, the Potency is 25.2 µM (active).
Still for that read-out and setting: the value for `CCCOCCOCCO` was “inactive”.
On to `O=C(O)c1c(O)c(-c2ccccc2)nc2ccccc12`, for which the Potency is 17.4 µM (active).
The same measure, in the same setting: the value for `CC(C)(C)CC(C)(C)c1ccc(OCCO)cc1` was “inactive”.
Regarding `CCCCCCCC/C=C\CCCCCCCC(=O)OC(CO)CO`, the Potency is 71 µM (active).
Same read-out and setting: next, `Cc1occc1C(=O)Nc1ccc(C(=O)N2CCC(F)(F)/C(=C\C(=O)N3CCC(N4CCCCC4)CC3)c3ccccc32)cc1`: 9.9 µM (active).
Take `Nc1nccs1`: the Potency entry was “inactive”.
Turning to `CN1CCN(c2c(F)cc3c(=O)c(C(=O)O)cn4c3c2OCN4C)CC1`, the Potency result is “inactive”.
Take `COC(=O)c1cc(S(N)(=O)=O)ccc1OC`: the Potency result is “inactive”.

(Values after PubChem BioAssay (Tox21).)
